Test results: PubChem BioAssay (NCI)
Compounds without any hit were thinned out: in the full panel of roughly 83,000, 20% have a hit.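 Testing used 96-well plates and a 48-hour single-concentration exposure. Example: -40 means 40% of the starting cells died.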 Active and inactive are the calls of the source. How the source made its calls: active means growth percent below 10; inactive means the rest.

Experiments:
Test in all cases: NCI-60 one-dose screen, 48 h (100 = growth as untreated, 0 = no growth, -100 = all killed)
Details in all cases: 10 µM unless noted
SK-MEL-2 melanoma = tested on: SK-MEL-2 melanoma
EKVX NSCLC = tested on: EKVX NSCLC
SN12C renal = tested on: SN12C renal
UO-31 renal = tested on: UO-31 renal
TK-10 renal = tested on: TK-10 renal
ACHN renal = tested on: ACHN renal
A498 renal = tested on: A498 renal
CCRF-CEM leukemia = tested on: CCRF-CEM leukemia
MOLT-4 leukemia = tested on: MOLT-4 leukemia
SR leukemia = tested on: SR leukemia

Measured: growth

CSc1nc(-c2ccco2)c2c(N)[nH]nc2n1
inactive: SK-MEL-2 melanoma 99.3% | EKVX NSCLC 81.2% | SN12C renal 109% | UO-31 renal 88.3% | TK-10 renal 105% | ACHN renal 101% | A498 renal 66.4% | CCRF-CEM leukemia 111% | MOLT-4 leukemia 82.7% | SR leukemia 76.1%

COc1ccc2nc3nc4ccc[nH]c4cc3c2c1
inactive: SK-MEL-2 melanoma 108% | EKVX NSCLC 67.6% | SN12C renal 89.7% | UO-31 renal 61.5% | TK-10 renal 82.2% | ACHN renal 76% | A498 renal 94.4% | CCRF-CEM leukemia 97.5% | MOLT-4 leukemia 93.6%

CCn1cc(C(=O)O)c(=O)c2cc(F)c(N3CCN(CC(=O)Nc4ccc(/C(C)=N/OC)cc4)CC3)cc21
inactive: SK-MEL-2 melanoma 109% | EKVX NSCLC 95.5% | SN12C renal 101% | UO-31 renal 79.9% | TK-10 renal 101% | ACHN renal 103% | A498 renal 92.9% | CCRF-CEM leukemia 105% | MOLT-4 leukemia 96.4%

O=C1C(=O)c2c(nc3ccc(Br)cn23)-c2ccccc21
active: SK-MEL-2 melanoma -73.5% | EKVX NSCLC -71.4% | SN12C renal -89% | UO-31 renal -100% | TK-10 renal -100% | ACHN renal -100% | CCRF-CEM leukemia -32.5% | MOLT-4 leukemia -55.1%
inactive: A498 renal 39.4%

C=C1C(=O)O[C@H]2[C@H]1CC/C(COC(=O)NCC(=O)Nc1ccc(OC)c(C(N)=O)c1O)=C\CC[C@@]1(C)O[C@@H]21
active: CCRF-CEM leukemia -15.8%
inactive: SK-MEL-2 melanoma 77.5% | EKVX NSCLC 85.1% | SN12C renal 37.9% | UO-31 renal 82.7% | TK-10 renal 47.2% | ACHN renal 75.3% | A498 renal 86.4% | MOLT-4 leukemia 41.8% | SR leukemia 12.6%

CSc1cccc(NC(=O)Nc2nc3c(C)cccc3s2)c1
inactive: SK-MEL-2 melanoma 98.5% | EKVX NSCLC 80.2% | SN12C renal 94.3% | UO-31 renal 84.4% | TK-10 renal 119% | ACHN renal 101% | A498 renal 106% | CCRF-CEM leukemia 106% | MOLT-4 leukemia 99.9%

COc1ccc(/C=C/C(=O)Nc2ncnc3nc[nH]c23)cc1
inactive: SK-MEL-2 melanoma 96.2% | EKVX NSCLC 100% | SN12C renal 96.2% | UO-31 renal 87.8% | TK-10 renal 103% | ACHN renal 111% | A498 renal 108% | CCRF-CEM leukemia 79.2% | MOLT-4 leukemia 68.9%

O=C1CCC23OC(c4ccccc4N12)C(O)C(O)C3O (centres undefined)
inactive: SK-MEL-2 melanoma 94.7% | EKVX NSCLC 107% | SN12C renal 103% | UO-31 renal 86.9% | TK-10 renal 89.1% | ACHN renal 109% | A498 renal 104% | CCRF-CEM leukemia 101% | MOLT-4 leukemia 98.3%

c1ccc(-c2n(Cc3ccc4ccccc4n3)cc[n+]2Cc2ccc3ccccc3n2)cc1
active: SK-MEL-2 melanoma -5.81%
inactive: EKVX NSCLC 70.2% | SN12C renal 22.1% | UO-31 renal 76.5% | TK-10 renal 58.7% | ACHN renal 96.8% | A498 renal 56.1% | CCRF-CEM leukemia 28.4% | MOLT-4 leukemia 37.9% | SR leukemia 25.1%

Nc1cc(N)nc(SCC(=O)O)n1
inactive: SK-MEL-2 melanoma 99.7% | EKVX NSCLC 106% | SN12C renal 103% | UO-31 renal 94.4% | TK-10 renal 98.2% | ACHN renal 109% | A498 renal 89.4% | CCRF-CEM leukemia 96.2% | MOLT-4 leukemia 103% | SR leukemia 92.3%

CN(C)C(CNc1oc(-c2cccc3ccccc23)nc1C#N)c1ccco1 (centres undefined)
inactive: SK-MEL-2 melanoma 95.9% | EKVX NSCLC 85.1% | SN12C renal 103% | UO-31 renal 87.7% | TK-10 renal 109% | ACHN renal 90.6% | A498 renal 107% | CCRF-CEM leukemia 79.5% | MOLT-4 leukemia 70.5% | SR leukemia 69.5%

O=C1NN(c2ccccc2)C(c2ccc(Cl)cc2)N2CCC[C@H]12 (some centres undefined)
inactive: SK-MEL-2 melanoma 107% | EKVX NSCLC 94.8% | SN12C renal 105% | UO-31 renal 85.3% | TK-10 renal 111% | ACHN renal 106% | A498 renal 84.5% | CCRF-CEM leukemia 107% | MOLT-4 leukemia 99.5% | SR leukemia 111%

C=C1C(=O)O[C@H]2[C@H]1CC/C(COC(=O)c1cccnc1)=C\CC[C@@]1(C)O[C@@H]21
inactive: SK-MEL-2 melanoma 88.3% | EKVX NSCLC 71.8% | SN12C renal 51.8% | UO-31 renal 69.9% | TK-10 renal 63.1% | ACHN renal 45.2% | A498 renal 102% | MOLT-4 leukemia 71.5% | SR leukemia 21%
active: CCRF-CEM leukemia 3.51%

CCCCCCN1C(=O)CN=C1Nc1ccc2cc3ccc(NC4=NCC(=O)N4CCCCCC)cc3nc2c1
active: MOLT-4 leukemia 9.83% | SR leukemia 0.413%
inactive: SK-MEL-2 melanoma 79.9% | EKVX NSCLC 56.9% | SN12C renal 26.7% | UO-31 renal 51.7% | TK-10 renal 75.9% | ACHN renal 67.6% | A498 renal 104% | CCRF-CEM leukemia 12%

C=C1C(=O)O[C@H]2[C@H]1CC/C(COC(=O)c1cc3ccccc3o1)=C\CC[C@@]1(C)O[C@@H]21
inactive: TK-10 renal 39.2% | A498 renal 103%
active: SK-MEL-2 melanoma -34.7% | EKVX NSCLC -26.4% | SN12C renal -1.94% | UO-31 renal 3.76% | ACHN renal 7.04% | CCRF-CEM leukemia 1.96% | MOLT-4 leukemia -9.79% | SR leukemia -1.95%

CCOC(=O)c1c(C)nc2c(c1N)/C(=C/c1cccs1)C(=O)N2c1ccc(OC)cc1
inactive: SK-MEL-2 melanoma 33% | EKVX NSCLC 49.8% | SN12C renal 39.4% | UO-31 renal 16.5% | TK-10 renal 35.7% | ACHN renal 31.5% | A498 renal 35.1% | CCRF-CEM leukemia 92.2% | MOLT-4 leukemia 80.5% | SR leukemia 55.8%

CCCn1c2cc(OCc3cn(-c4ccc(Cl)cc4)nn3)ccc2c2ccnc(C)c21
active: SR leukemia -32.4%
inactive: SK-MEL-2 melanoma 87% | EKVX NSCLC 80.1% | SN12C renal 34.2% | UO-31 renal 46.4% | TK-10 renal 113% | ACHN renal 34.3% | A498 renal 76.2% | CCRF-CEM leukemia 56.8% | MOLT-4 leukemia 57.1%

N#Cc1c(-c2ccc(F)cc2)nc(N=Nc2c(O)[nH]c3ccc(Cl)cc23)nc1N1CCOCC1
inactive: SK-MEL-2 melanoma 64% | EKVX NSCLC 72.5% | TK-10 renal 11.6% | ACHN renal 14.6% | A498 renal 51.2% | CCRF-CEM leukemia 58.7% | MOLT-4 leukemia 48.5% | SR leukemia 47%
active: SN12C renal -9.86% | UO-31 renal 6.44%

COc1ccc(NC(=O)c2ccc(Nc3ncnc4[nH]c(C)c(C)c34)cc2)cc1
inactive: SK-MEL-2 melanoma 99.2% | EKVX NSCLC 102% | SN12C renal 95.6% | UO-31 renal 97.5% | TK-10 renal 93.7% | ACHN renal 107% | A498 renal 92.7% | CCRF-CEM leukemia 112% | MOLT-4 leukemia 95.1% | SR leukemia 89.3%

COc1cccc(NC(=O)Nc2ccc(Oc3ncnc4[nH]c(C)c(C)c34)cc2)c1
inactive: SK-MEL-2 melanoma 100% | EKVX NSCLC 102% | SN12C renal 74.5% | UO-31 renal 86.1% | TK-10 renal 114% | ACHN renal 73.6% | A498 renal 106% | CCRF-CEM leukemia 76.4% | MOLT-4 leukemia 56.9% | SR leukemia 10.5%

COc1ccccc1Nc1nnc(-c2ccc(Cl)cc2)o1
inactive: SK-MEL-2 melanoma 34.4% | EKVX NSCLC 50.8% | SN12C renal 59.6% | UO-31 renal 69.5% | TK-10 renal 68.9% | ACHN renal 72.2% | A498 renal 45.3% | CCRF-CEM leukemia 38% | MOLT-4 leukemia 19.5% | SR leukemia 19.7%

COc1ccc2nc3c(n2c1)C(=O)C(=O)c1ccccc1-3
active: SK-MEL-2 melanoma -74.7% | EKVX NSCLC -53.6% | SN12C renal -88.1% | UO-31 renal -64.4% | ACHN renal -51.3% | MOLT-4 leukemia 2.85% | SR leukemia -1.54%
inactive: TK-10 renal 48.4% | A498 renal 68.7% | CCRF-CEM leukemia 20.8%

CN1C(=O)c2cc(Cl)nc3c(NC(=O)c4cccc(Cl)c4)c(Cl)c(NC(=O)c4cccc(Cl)c4)c1c23
inactive: EKVX NSCLC 27.4% | TK-10 renal 39.9% | A498 renal 96.6%
active: SK-MEL-2 melanoma -39% | SN12C renal -43.2% | UO-31 renal -61.8% | ACHN renal -61.7% | CCRF-CEM leukemia 7.27% | MOLT-4 leukemia -19.9% | SR leukemia -44.7%

NC[C@@H]1CCN(c2cc3c(cc2F)c(=O)n(N)c(=O)n3Cc2ccc(-c3ccccc3)cc2)C1
active: SR leukemia -26.7%
inactive: SK-MEL-2 melanoma 94.4% | EKVX NSCLC 85.3% | SN12C renal 87.3% | UO-31 renal 69.7% | TK-10 renal 94.7% | ACHN renal 95.3% | A498 renal 90.3% | CCRF-CEM leukemia 55.4% | MOLT-4 leukemia 50.4%

CN(C)CSc1nc2ccccc2s1
inactive: SK-MEL-2 melanoma 101% | EKVX NSCLC 87.6% | SN12C renal 101% | UO-31 renal 71.8% | TK-10 renal 119% | ACHN renal 92.6% | A498 renal 111% | CCRF-CEM leukemia 83.5% | MOLT-4 leukemia 99.7% | SR leukemia 94.1%

COc1cc(-c2csc(NC(=O)Nc3ccc(Cl)cc3)n2)cc(OC)c1OC
active: CCRF-CEM leukemia 6.31% | MOLT-4 leukemia -17%
inactive: SK-MEL-2 melanoma 29.3% | EKVX NSCLC 26% | SN12C renal 27.5% | UO-31 renal 16.9% | TK-10 renal 26.6% | ACHN renal 18.3% | A498 renal 21.7% | SR leukemia 33.7%

Cc1ccccc1NC(=O)c1sc2nc(C)c(C(C)O)cc2c1N (centres undefined)
inactive: SK-MEL-2 melanoma 34.4% | EKVX NSCLC 75.7% | SN12C renal 51.3% | UO-31 renal 69.6% | TK-10 renal 51.5% | ACHN renal 78.3% | A498 renal 47.9% | CCRF-CEM leukemia 45.7% | MOLT-4 leukemia 32.6%
active: SR leukemia 4.46%
